The values that follow come from PubChem BioAssay.

Active and inactive are the calls of the source.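 The calls were made as follows, unless noted: active = visually confirmed hit in the image check and inhibition above 20%; inconclusive = visually confirmed hit but inhibition not above 20%; inactive = no visual hit in the image check.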

Usually inhibition stands for the change of the read-out against control, counted positive when it falls.

The nature of test [1]: inhibitors of TNFa-induced NFkB p65 translocation, primary screen, imaging, HUVEC, MLSMR starter and 10KST1 sets (AID 438;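 active = inhibition above 20% together with a positive visual image hit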;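 also: compound added about 3h40 before a 20 min TNFalpha stimulation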;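 as to inhibition: signal is the nuclear over cytoplasmic p65 intensity ratio per well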). The following applies: HUVEC TNFa-induced p65 nuclear translocation; cell count: measured here: nuclei count (cytotoxicity indicator), at 2.08 µM unless noted; inhibition: at 2 µM, stronger effect = higher value unless noted.
Test [2] is described as follows: endothelial E-selectin expression blockers – imaging, HUVEC, immunofluorescence, MLSMR starter and 10KST1 sets, primary screen (AID 487).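 As to inhibition: signal is fraction of cell area covered by stained E-selectin grains.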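 As to nuclei count: 100% = median nuclei count of all wells on the same plate.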 The following applies: HUVEC TNFalpha-induced E-selectin immunofluorescence imaging, at 2 µM; inhibition: stronger effect = higher value; nuclei count: measured here: cell number, toxicity.
A short description of test [3]: Primary imaging screen for DUSP6 inhibitors that restore phospho-Erk in transfected HeLa cells, chemical complementation (AID 609;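 active = compounds giving at least 50% inhibition in the cell-based MKP-3 phosphatase rescue imaging test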;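 as to inhibition: phospho-Erk level distribution per well compared with pooled transfected vehicle control wells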). To be noted: HeLa MKP-3 transfected, phospho-Erk imaging KS statistic, at 10 µM.
Test [4] deals with Dual specificity protein phosphatase 6 (Homo sapiens) (UniProt Q16828). Described as above. To be noted: HeLa MKP-3 transfected, phospho-Erk imaging KS statistic, at 10 µM, stronger effect = higher value.
Dual specificity protein phosphatase 6 (Homo sapiens), sequence (Q16828 whole entry, looked up): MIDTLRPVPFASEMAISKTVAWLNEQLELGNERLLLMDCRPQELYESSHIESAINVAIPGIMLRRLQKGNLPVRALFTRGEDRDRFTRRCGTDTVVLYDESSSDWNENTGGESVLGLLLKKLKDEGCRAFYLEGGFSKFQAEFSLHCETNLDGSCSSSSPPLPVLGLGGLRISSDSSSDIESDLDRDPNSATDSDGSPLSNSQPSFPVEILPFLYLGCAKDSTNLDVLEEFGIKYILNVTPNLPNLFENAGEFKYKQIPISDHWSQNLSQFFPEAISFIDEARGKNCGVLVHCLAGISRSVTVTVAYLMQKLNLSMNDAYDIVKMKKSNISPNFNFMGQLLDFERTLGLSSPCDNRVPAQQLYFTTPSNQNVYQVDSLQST
The target in test [5] is Voltage-gated potassium channel subunit beta-2 (Rattus norvegicus) (UniProt P62483). As to the kind of experiment: inhibitors of rat Kvbeta2 reductase activity – biochemical, NADPH fluorescence, primary screen (AID 622;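 active = fluorescence slope higher than the sample average by over 3 SD, cut at about -0.22 in these data, passing the limit was not always enough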;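 also: slope of raw intensity against log time taken from 70 to 1610 s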). To be noted: recombinant KvBeta, 4-cyanobenzaldehyde reduction, at 10 µM, stronger effect = higher value.
Voltage-gated potassium channel subunit beta-2 (Rattus norvegicus), sequence (P62483 whole entry, looked up): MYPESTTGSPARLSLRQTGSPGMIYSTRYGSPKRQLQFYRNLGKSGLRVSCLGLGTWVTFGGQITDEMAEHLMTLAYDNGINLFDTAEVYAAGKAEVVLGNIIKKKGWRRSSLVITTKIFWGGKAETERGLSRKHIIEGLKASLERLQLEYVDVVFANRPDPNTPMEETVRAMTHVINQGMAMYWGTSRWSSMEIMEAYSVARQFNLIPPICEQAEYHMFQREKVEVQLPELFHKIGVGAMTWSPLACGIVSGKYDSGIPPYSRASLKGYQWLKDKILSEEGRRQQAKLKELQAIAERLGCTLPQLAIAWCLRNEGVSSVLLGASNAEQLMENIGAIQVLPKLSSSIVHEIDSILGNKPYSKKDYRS
Test [6] shares this target. As to the kind of experiment: enhancers of rat Kvbeta2 NADPH turnover – biochemical, NADPH fluorescence, primary screen (AID 623;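 active = NADPH fluorescence slope more negative than the mean of all samples by about 3 SD, 99.7% confidence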;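 also: fluorescence intensity change per second fitted from 20 to 320 s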). To be noted: Recombinant KvBeta, NADPH fluorescence decrease slope, 10 min; at 10 µM; stronger effect = lower value.
Test [7] addresses Alpha-2C adrenergic receptor (Homo sapiens) (UniProt P18825). The experiment in a line: compounds altering alpha2C-coupled GIRK flux – cell-based, HEK293 alpha2C/GIRK1/2, thallium flux, primary screen (AID 624;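 active = fluorescence slope after compound addition differing from the mean of all screened samples at 99.7% confidence, in either direction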;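 also: slope of fluorescence ratio to pre-addition baseline per second over 15 to 24 s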). To be noted: thallium flux BTC fluorescence, at 10 µM, actives lie on both sides.
Test [8] in a line: inhibitors of larval lipid processing in zebrafish, primary screen, whole organism, PED6 fluorescence, gall bladder and intestine (AID 686;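 active = a full or partial loss of lipid-probe fluorescence in the fish gall bladder, intestine or both, judged by eye; inactive = no fluorescence loss, or compound toxic to the fish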;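 also: larvae 5 to 7 days old with five fish per well; signal comes from phospholipase A2 cleavage of quenched PED6 carried via bile; overnight exposure to compound and PED6 before scoring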). The following applies: Zebrafish larvae PED6 lipid processing, fluorescence scoring.
A short description of test [9]: loss of swimming-algae plug formation – whole organism, Chlamydomonas reinhardtii, WT vs cilia-less mutant, absorbance, 96-well, primary screen (AID 463189;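 active = inhibition at or above 50% relative to wild type and mutant plate controls; inactive = inhibition below 50%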;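 also: 0% = wild type cc124 cells in DMSO and 100% = ciliumless bld1 mutant cells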). To be noted: Chlamydomonas reinhardtii gravitaxis, OD600 absorbance, 2 days; at 10 µM; stronger effect = higher value.
The nature of test [10]: blockers of RIG-like receptor reporter activation – cell-based, Sendai virus stimulus, luciferase, 10K MLSCN set, TLR/RLR signaling modifier project, primary screen (AID 602276;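 active = inhibition at or above 50% at 10 µM; inactive = inhibition below 50%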;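 also: firefly luciferase from ISG56 promoter only with Renilla not read in this screen; 0% = Sendai virus plus DMSO and 100% = medium plus DMSO without virus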). The following applies: HEK293 RL24 IRF3 luciferase reporter, at 10 µM, stronger effect = higher value. A general note: A reporter such as luciferase makes a cellular process visible.
Test [11] in a line: TLR3 IRF3 reporter activation blockers – cell-based, poly I:C stimulus, luciferase, 10K MLSCN set, primary screen (AID 602277;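 active = inhibition of the reporter signal at or above 50%; inactive = inhibition below 50%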). The following applies: HEK293-TLR3 RL24 IRF3 luciferase reporter, at 10 µM, stronger effect = higher value.
Test [12] in a line: reduction of polyQ htt aggregates in cells – imaging, exon1htt(103Q)mCFP cells, high-content imaging, primary screen (AID 483;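 active = visual image review flags a hit and inhibition of aggregation exceeds 20%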;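 also: compound exposure lasted 3 days before fixation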;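 as to nuclei count: percent of the per-plate median nuclei count of sample wells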). To be noted: exon1htt(103Q)mCFP cell line, aggregate imaging, at 2 µM; inhibition of aggregation: stronger effect = higher value; nuclei count: measured here: cell count, toxicity.
The mark [13] stands for this setting: measured here: cell density z-score.
Where [14] appears, read: measured here: nuclear c-Myc green intensity z-score.
Setting [15] is: measured here: nuclear pErk red intensity z-score, stronger effect = higher value.

Alpha-2C adrenergic receptor (Homo sapiens), sequence (P18825 whole entry, looked up): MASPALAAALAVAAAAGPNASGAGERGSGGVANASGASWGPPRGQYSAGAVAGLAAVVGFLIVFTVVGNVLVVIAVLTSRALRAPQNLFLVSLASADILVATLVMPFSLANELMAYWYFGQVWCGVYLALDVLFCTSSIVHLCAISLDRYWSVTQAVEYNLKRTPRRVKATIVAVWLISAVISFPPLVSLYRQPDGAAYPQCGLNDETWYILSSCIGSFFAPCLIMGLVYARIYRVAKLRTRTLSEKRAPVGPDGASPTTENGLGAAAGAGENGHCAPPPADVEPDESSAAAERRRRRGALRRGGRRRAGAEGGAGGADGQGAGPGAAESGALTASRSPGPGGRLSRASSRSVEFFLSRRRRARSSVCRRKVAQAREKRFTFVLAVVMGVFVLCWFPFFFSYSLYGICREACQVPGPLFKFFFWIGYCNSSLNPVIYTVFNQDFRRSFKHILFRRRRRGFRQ

In test [1], `Clc1ccc(COC(Cn2ccnc2)c2ccc(Cl)cc2Cl)c(Cl)c1` (configuration not stated) had a cell count of 692. Also, the inhibition in test [1] is -0.4% [at 2 µM, stronger effect = higher value, 0% TNFa-plus-vehicle, 100% no-TNFa wells] (inactive); in [2], -73.1% (inactive); in [4], 31.1% [cells stimulated with TPA for 15 min] (inactive); in test [9], 36.1% (inactive); in test [10], 15.4% (inactive); in [11] it was 32.2% (inactive). Further, the nuclei count in [2] amounted to 144%. Moreover, the z-score in test [3] (measured here: cell density z-score, cells stimulated with TPA for 15 min) is -0.0883; in test [3] (measured here: nuclear c-Myc green intensity z-score, cells stimulated with TPA for 15 min), 1.51; in [3] (measured here: nuclear pErk red intensity z-score, stronger effect = higher value, cells stimulated with TPA for 15 min), -0.416. The fluorescence slope in test [5] was -0.515 (inactive). The NADPH fluorescence slope in [6] was -3.4e-05 (inactive). Further, the slope in test [7] is 0.00694 (inactive). Further, in [8], the outcome was “inactive; toxic [screened at 20 µM (by protocol)]”.

Turning to `CCOc1ccccc1-n1c(O)c(C=Nc2c(C)n(C)n(-c3ccccc3)c2=O)c(=O)[nH]c1=O`, in test [1], the cell count is 629. The inhibition in [1] was -13.3% (inactive); in [2] it was -48.3% (inactive); in test [4], 22.7% (inactive); in test [9], 0.366% (inactive). The molecule also showed a nuclei count in [2] of 148%. Besides, the z-score in [3] (setting [13]) is 1.53; in test [3] (setting [14]) it was -0.137; in [3] (setting [15]), 0.143. Moreover, the fluorescence slope in test [5] is -0.432 (inactive). Moreover, the NADPH fluorescence slope in [6] is -4.9e-06 (inactive). Further, the slope in [7] was 0.00796 (inactive). The molecule was called inactive in test [8].

In the case of `C#CCN(C)C(C)Cc1ccccc1` (configuration not stated), the cell count in test [1] worked out at 624. For the same molecule, the inhibition in [1] is -1.1% (inactive); in test [2], -90.1% (inactive); in test [4] it was 8% (inactive); in test [9], 10.4% (inactive); in [10], 16.5% (inactive); in test [11], 40.6% (inactive). Further, the inhibition of aggregation in test [12] was 13.6% (inactive). In addition, the nuclei count in test [12] came out at 96.7%; in [2], 124%. The values for the z-score in [3] (setting [13]), in test [3] (setting [14]) and in test [3] (setting [15]) were -0.521, 1.36 and 0.296, respectively. Besides, the fluorescence slope in test [5] is -0.447 (inactive). In test [6], the NADPH fluorescence slope was -7.1e-05 (inactive). The slope in test [7] was 0.00486 (inactive). Besides, in [8], the result was inactive.

`CN(C)[C@@H]1C(=O)C(C(N)=O)=C(O)[C@@]2(O)C(=O)C3=C(O)c4c(O)cccc4[C@@](C)(O)[C@H]3C[C@@H]12` yielded a cell count in [1] of 668. Moreover, the inhibition in [1] was 5.4% (inactive); in [2], -85.3% (inactive); in test [4], 21.2% (inactive); in [9], 22.3% (inactive); in test [10], 10.4% (inactive); in test [11], 33.9% (inactive). For the same molecule, the inhibition of aggregation in [12] was 72.1% (active). The nuclei count stood at 99.1% in test [12] and 113% in test [2]. For the same molecule, the values for the z-score in [3] (setting [13]), in [3] (setting [14]) and in test [3] (setting [15]) were -0.618, -0.0358 and -1.49, respectively. Besides, the fluorescence slope in test [5] is -0.433 (inactive). Also, the NADPH fluorescence slope in [6] was -5.8e-05 (inactive). Also, the slope in test [7] is 0.00553 (inactive). For the same molecule, the result in [8] was inactive.

The molecule `CC(C)Cc1[nH]c(=O)c(C#N)c2c1CCC2` registered a cell count in test [1] of 490. Also, the inhibition in test [1] was 8.7% (inactive); in test [2], -51.3% (inactive); in test [4] it was -1.75% (inactive); in [9] it was 20.8% (inactive). Further, the nuclei count in test [2] came out at 119%. Also, the z-score is 0.582 in test [3] (setting [13]), 0.998 in test [3] (setting [14]) and -0.369 in test [3] (setting [15]). In test [5], the fluorescence slope is -0.439 (inactive). For the same molecule, the NADPH fluorescence slope in test [6] was -4.3e-06 (inactive). Moreover, the slope in test [7] was 0.00495 (inactive). Further, in test [8], the molecule was called inactive.

`COc1ccc(OC)c([C@@H](O)[C@H](C)NC(C)(C)C)c1` displayed a cell count in [1] of 671. The inhibition in test [1] is -4.8% (inactive); in test [2] it was -81.3% (inactive); in test [4] it was 23.2% (inactive); in test [9] it was 17.4% (inactive); in test [10], 2.13% (inactive); in test [11] it was 33.4% (inactive). The inhibition of aggregation in test [12] was -2.8% (inactive). In addition, the nuclei count in test [12] turned out to be 95.5%; in [2], 138%. Further, the z-score in test [3] (setting [13]) stood at 0.193; in [3] (setting [14]), 0.685; in [3] (setting [15]), 0.252. For the same molecule, the fluorescence slope in test [5] is -0.517 (inactive). Moreover, the NADPH fluorescence slope in test [6] was -5.7e-05 (inactive). Besides, the slope in test [7] was 0.00439 (inactive). Also, the molecule was classed as inactive in test [8].
